# Experimental data reported in the supplement of paper PMC10338343.
# ± gives the standard deviation.
# Tested on: MILI (PIWIL2) piRISC loaded with piRNA #1 (26 nt)
# Assay: pre-steady-state target cleavage rate (min^-1); guide: piRNA #1 5'p-UGAGGUAGUAGGUUGUAUAGUAUCCA; MIWI and MILI are mouse PIWI proteins and EfPiwi is from a freshwater sponge; tags in brackets are library labels; higher = faster piRNA-guided slicing of the target
# Conditions: auxiliary factor: 500 nM mouse GTSF1
# In short: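 Sequencing of uncleaved targets, normalised to depth and to weakly complementary targets, was the readout of this Cleave-'n-Seq assay. A transcribed, DNA-blocked target RNA library (0.1 nM) was mixed with 1 nM active affinity-purified piRISC carrying one synthetic guide, with or without 500 nM GTSF1 partner protein, in HEPES–potassium acetate buffer at 33 °C for 0–8 or 0–960 min. Three trials were pooled, k3 was capped at 0.0001 min^-1, and a burst-and-steady-state fit gave the pre-steady-state cleavage rate.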
row,Sequence,pre-steady-state target cleavage rate
1,GGAGACCAUACUAUACAACCAACUACCUCA,0.00362 ± 0.0025
2,GGAGUGGAUACUUUACAACCUAGUACCUCA,0.0239 ± 0.0053
3,GGAGACCUUAGAUUACAACCUACUACCUCA,0.0208 ± 0.007
4,GGAGACCAUACUAAUGAACCUACUACCUCA,0.0422 ± 0.011
5,GGAGACCUAUGAUUACAACCUACUACCGUCA,0.00492 ± 0.0022
6,GGAGACCUAUCUAUUCAACCUACUACCACA,0.144 ± 0.022
7,GGAGACCUAUGUAAACAUCCUACUACCUCA,0.0128 ± 0.0025
8,GGAGACCAUACUAUACAAACUACUACCUCA,0.234 ± 0.017
9,GGAGACCUAACUAUACAACCUACUAGCACA,0.00779 ± 0.0065
10,GGAGACCUAACUAUACAACCUACUAUCCUCA,0.177 ± 0.047
11,GGAGACCUAACUAUACAACCUACAUACCUCA,0.0941 ± 0.018
12,GGAGACCUAUCUAUACAACCUACUUGCUCA,0.109 ± 0.023
13,GGAGACCUAUGAUUACAUCCUUCUACCUCA,0.00314 ± 0.0026
14,GGAGACCAUACUAUACAAGCUUCUACCUCA,0.036 ± 0.007
15,GGAGACCUUUCUAUACAACCUACUUCCUCA,0.0321 ± 0.0062
16,GGAGACCUUACUAUACAAACUACUACCUCA,0.204 ± 0.014
17,GGAGACCUAUGAUAACAACCUACUACCGCA,0.00318 ± 0.003
18,GGAGAGCAUACUAUACAAGCUACUACCUCA,0.22 ± 0.015
19,GGAGACCUAUGUAUCACAACCUACUACCUCA,0.0102 ± 0.003
20,GGAGACCUAUCUAUACAACCUACUACUCUCA,0.194 ± 0.021
21,GGAGACCUUACAAUAGAACCUACUACCUCA,0.0823 ± 0.01
22,GGAGACCUAUGAAUACAACCUAAUACCUCA,0.00363 ± 0.0026
23,GGAGACCAUACUAUAGAACCUACUUCCUCA,0.0428 ± 0.013
24,GGAGACCUUACUAUUCUACCUACUACCUCA,0.124 ± 0.0096
